# Unmarked numbers belong to inactive results. Records with an inconclusive call do not appear. Calls of active or inactive are those of the source. Unless noted, calls come from the whole dose curve; as a rule, active = well fitted curve in the direction sought with a large enough effect in the repeat runs; inconclusive = weak or mixed curves; inactive = no such curve, though single readings can be large; an effect the other way counts as inactive or inconclusive.
# Assay: qHTS assay to identify small molecule agonists of the estrogen related receptor (ERR) signaling pathway from Tox21 library (AID 1224849; calls by dose curve; note: nearly all actives have a fitted effect of over 15% in size)
# Details: ERR reporter cell line, ONE-Glo luciferase, 18 h; at 92.4 µM (top of the series) unless noted
# Procedure, shortened: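 Luminescent agonist read-out (One-Glo, 30-minute room-temperature incubation) following 18-hour compound treatment at 37 C of the ERR cell line, which had been plated 6 hours before dosing.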
# % is set by controls: 0 for no effect and ±100 for the full control effect.
row,Structure (SMILES),"activity change, positive = activation"
1,C=C(C)[C@@H]1CCC2=CCC[C@@H](C)[C@]2(C)C1,-7.47%
2,CCCCCCC(C)(C)C(=O)O,-23%
3,Cc1cccc(N(C)C(=S)Oc2ccc3c(c2)CCC3)c1,-21.2% [at 42.5 µM]
4,O=C1c2ccccc2C(=O)c2c(O)c(O)cc(O)c21,-7.48%
5,CC1CC(OC(=O)C(O)c2ccccc2)CC(C)(C)N1C (configuration not stated),-3.41% [at 42.5 µM]
6,CC(CCC(=O)O)C(=O)O (configuration not stated),3.47%
7,CCCCCC[C@@H](O)C/C=C\CCCCCCCC(=O)OCC(O)CO (some centres not stated),-2.03%
8,CCOC(=O)/C=C/C(=O)OCC,6.14%
9,C[C@@H]1CN(CCCn2c3ccccc3c3ccccc32)C[C@H](C)N1,-72.9% [at 42.5 µM]
10,O=C1Cc2cc(Cl)ccc2N1,0.547% [at 42.5 µM]
11,N#[N+]c1ccc2c(S(=O)(=O)[O-])cccc2c1O,-0.985%
12,Cc1cc(O)c(C)c(C)c1O,2.57% [at 42.5 µM]
13,COC(=O)c1nc(Cl)c(Cl)nc1N,-72.9% [at 42.5 µM]
14,NCCNCCO,0.838%
15,CCOC(=O)c1ccc(I)cc1,-4.74%
16,CC[N+](CC)(CCNC(=O)C(=O)NCC[N+](CC)(CC)Cc1ccccc1Cl)Cc1ccccc1Cl,8.73% [at 42.5 µM]

# Assay: qHTS RealTime-Glo MT Cell Viability Assay in HepG2 cells - 24 hour (AID 1224867); note: nearly all actives have a fitted effect of over 50% in size; note: potency is the fitted concentration of half-maximal effect
# Details: RealTime-Glo luminescence; series mostly up to 76.8 µM; activity change, negative = cytotoxicity: at the top concentration
# Procedure, shortened: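 Compound treatment began 5 h after plating HepG2 cells (600/well) with NanoLuc luciferase and prosubstrate. Plates stayed at 37 C for 40 h; luminescence was captured at six time points, 0 h through 40 h.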
Structure (SMILES),"activity change, negative = cytotoxicity",Potency
C=C(C)[C@@H]1CCC2=CCC[C@@H](C)[C@]2(C)C1,-2.57%,
Oc1c(I)cc(I)c2cccnc12,-7.65% [at 35.3 µM],
CCC1NC(=O)c2cc(S(N)(=O)=O)c(Cl)cc2N1 (configuration not stated),1.06% [at 35.3 µM],
CCC=CC#N,1.02%,
CC1CC(C)C(=O)C1=O (configuration not stated),0.231%,
C1COC1,-0.765%,
CCCCCCC(C)(C)C(=O)O,0.679%,
Cc1cccc(N(C)C(=S)Oc2ccc3c(c2)CCC3)c1,-12.2% [at 35.3 µM],
O=C1c2ccccc2C(=O)c2c(O)c(O)cc(O)c21,-7%,
CC1CC(OC(=O)C(O)c2ccccc2)CC(C)(C)N1C (configuration not stated),3.1% [at 35.3 µM],
CCOC(C)=O,-2.07%,
CCCCC(CC)COP(=O)(O)O (configuration not stated),1.65%,
CC(CCC(=O)O)C(=O)O (configuration not stated),3.7%,
CCC(C)COC(=O)CC(C)C (configuration not stated),-1.41%,
CCCCN(CCCC)C(C(N)=O)c1ccc(OC)cc1 (configuration not stated),0.906% [at 35.3 µM],
Cc1ccco1,0.83%,
CCCCCC[C@@H](O)C/C=C\CCCCCCCC(=O)OCC(O)CO (some centres not stated),15.7%,
CCOC(=O)/C=C/C(=O)OCC,-1.3%,
C[C@@H]1CN(CCCn2c3ccccc3c3ccccc32)C[C@H](C)N1,,23.9 µM (active)

Structure (SMILES),"activity change, negative = cytotoxicity",Potency
O=c1[nH]c2ccc(Cl)cc2o1,1.41%,
O=C1Cc2cc(Cl)ccc2N1,2.03% [at 35.3 µM],
CCC(C)COC(C)=O (configuration not stated),4.81%,
N#[N+]c1ccc2c(S(=O)(=O)[O-])cccc2c1O,-5.73%,
Cc1cc(O)c(C)c(C)c1O,1.02% [at 35.3 µM],
Oc1cccc(Nc2ccccc2)c1,-4.21%,
CC(=O)OCC(=O)NCCCOc1cccc(CN2CCCCC2)c1,0.354% [at 35.3 µM],
O=C(/C=C/c1ccccc1)OCCc1ccccc1,-6.26%,
CC(=O)Nc1ccc(C)cc1C,3.69%,
CCCCCC[C@@H](O)C/C=C\CCCCCCCC(=O)O,2.21%,
NCCNCCO,-1.31%,
Cc1ccc2c(Br)cc(Br)c(O)c2n1,2.22% [at 35.3 µM],
O=C(O)C[C@H](NC(=O)OCc1ccccc1)C(=O)O,-5.26%,
O=C(Nc1cccc2c(=O)cc(-c3nn[nH]n3)oc12)c1ccc(OCCCCc2ccccc2)cc1,-1.15% [at 35.3 µM],
CCOC(=O)c1ccc(I)cc1,5.24%,
CC(=O)c1ccc([N+](=O)[O-])cc1,2.37%,
CC[N+](CC)(CCNC(=O)C(=O)NCC[N+](CC)(CC)Cc1ccccc1Cl)Cc1ccccc1Cl,2.57% [at 35.3 µM],
Cc1ccc(C(C)(C)O)cc1,2.4%,

# Assay: qHTS RealTime-Glo MT Cell Viability Assay in HEK293 cells - 32 hour (AID 1224868); note: nearly all actives have a fitted effect of over 50% in size; note: potency is the fitted concentration of half-maximal effect; for activity change, negative = cytotoxic: top concentration of the series differs between compounds
# Details: RealTime-Glo luminescence; series mostly up to 76.8 µM; activity change, negative = cytotoxic: at the top concentration
# Procedure, shortened: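 Quantitative high-throughput screen of the Tox21 10K library in HEK293: cells and RealTime-Glo reagents plated together, compound added at 5 h, luminescence monitored through 40 h at 37 C.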
Structure (SMILES),"activity change, negative = cytotoxic",Potency
C=C(C)[C@@H]1CCC2=CCC[C@@H](C)[C@]2(C)C1,-0.0078%,
CN1CCCC(n2nc(Cc3ccc(Cl)cc3)c3ccccc3c2=O)CC1 (configuration not stated),,9.52 µM (active)
CCC1NC(=O)c2cc(S(N)(=O)=O)c(Cl)cc2N1 (configuration not stated),6.9% [at 35.3 µM],
CCC=CC#N,10.1%,
CC1CC(C)C(=O)C1=O (configuration not stated),,13.8 µM (active)
C1COC1,8.73%,
CCCCCCC(C)(C)C(=O)O,3.26%,
Cc1cccc(N(C)C(=S)Oc2ccc3c(c2)CCC3)c1,-17.7% [at 35.3 µM],
O=C1c2ccccc2C(=O)c2c(O)c(O)cc(O)c21,7.44%,
CC1CC(OC(=O)C(O)c2ccccc2)CC(C)(C)N1C (configuration not stated),0.142% [at 35.3 µM],
CCOC(C)=O,5.95%,
CC(CCC(=O)O)C(=O)O (configuration not stated),0.378%,
CCC(C)COC(=O)CC(C)C (configuration not stated),-11.6%,
Cc1ccco1,13.9%,
CCCCCC[C@@H](O)C/C=C\CCCCCCCC(=O)OCC(O)CO (some centres not stated),12.5%,
CCOC(=O)/C=C/C(=O)OCC,9.41%,
C[C@@H]1CN(CCCn2c3ccccc3c3ccccc32)C[C@H](C)N1,,26.8 µM (active)

Structure (SMILES),"activity change, negative = cytotoxic",Potency
O=c1[nH]c2ccc(Cl)cc2o1,1.12%,
O=C1Cc2cc(Cl)ccc2N1,17.3% [at 35.3 µM],
CCC(C)COC(C)=O (configuration not stated),9.32%,
Nc1nnc(-c2ccc([N+](=O)[O-])o2)o1,-19.8%,
N#[N+]c1ccc2c(S(=O)(=O)[O-])cccc2c1O,-22.2%,
Oc1cccc(Nc2ccccc2)c1,,14.4 µM (active)
CC(=O)OCC(=O)NCCCOc1cccc(CN2CCCCC2)c1,-0.299% [at 35.3 µM],
O=C(/C=C/c1ccccc1)OCCc1ccccc1,-3.25%,
CC(=O)Nc1ccc(C)cc1C,-3.95%,
COC(=O)c1nc(Cl)c(Cl)nc1N,,5.35 µM (active)
CCCCCC[C@@H](O)C/C=C\CCCCCCCC(=O)O,13.9%,
NCCNCCO,21.3%,
O=C(O)C[C@H](NC(=O)OCc1ccccc1)C(=O)O,0.135%,
O=C(Nc1cccc2c(=O)cc(-c3nn[nH]n3)oc12)c1ccc(OCCCCc2ccccc2)cc1,-0.9% [at 35.3 µM],
CC(=O)c1ccc([N+](=O)[O-])cc1,10.7%,
CC[N+](CC)(CCNC(=O)C(=O)NCC[N+](CC)(CC)Cc1ccccc1Cl)Cc1ccccc1Cl,0.0458% [at 35.3 µM],
Cc1ccc(C(C)(C)O)cc1,-4.75%,
